Reference: PubChem BioAssay (NCATS)
Records with an inconclusive call do not appear. A call without a number means that no potency is given here. The source made the active and inactive calls. Calls follow the shape of the full dose curve.

Experiment: Primary qHTS for inhibitors of SARS-S pseudo-typed particle cell entry (AID 1479145); also: nearly all actives have a fitted effect of over 45% in size
Conditions: SARS-S pseudotyped particle cell entry, luciferase reporter; series mostly up to 57.1 µM

Structure (SMILES) | Potency
CN(C)c1cc(NC(=O)CNC(C)(C)C)c(O)c2c1C[C@@H]1C[C@H]3[C@H](N(C)C)C(=O)C(C(N)=O)=C(O)[C@@]3(O)C(=O)C1=C2O | inactive
CC(S)C(=O)NCC(=O)O (centres undefined) | inactive
CO[C@H]1C=CO[C@@]2(C)Oc3c(C)c(O)c4c(O)c(c(/C=N/N5CCN(C)CC5)c(O)c4c3C2=O)NC(=O)/C(C)=C\C=C[C@H](C)[C@H](O)[C@@H](C)[C@@H](O)[C@@H](C)[C@H](OC(C)=O)[C@@H]1C | inactive
CN(N=O)C(=O)N[C@@H]1[C@@H](O)[C@H](O)[C@@H](CO)O[C@@H]1O | inactive
O=C(O)CCNC(=O)c1ccc(N=Nc2ccc(O)c(C(=O)O)c2)cc1 | inactive
CC(C)NCC(O)COc1ccc(CCOCC2CC2)cc1 (centres undefined) | inactive
Nc1nc2c(ncn2COCCO)c(=O)[nH]1 | inactive
C[n+]1ccccc1/C=N/O | inactive
Cn1cc[nH]c1=S | inactive
NS(=O)(=O)Cc1noc2ccccc12 | inactive
CC(C)(C)NC(=O)[C@@H]1CN(Cc2cccnc2)CCN1C[C@@H](O)C[C@@H](Cc1ccccc1)C(=O)N[C@H]1c2ccccc2C[C@H]1O | inactive
O=NN(CCCl)C(=O)NCCCl | inactive
CN(C)c1nc(N(C)C)nc(N(C)C)n1 | inactive
C[C@H]1[C@H](NC(=O)/C(=N/OC(C)(C)C(=O)O)c2csc(N)n2)C(=O)N1S(=O)(=O)O (stereo in doubt) | inactive
CCN(CC)C(=O)N[C@@H]1C=C2c3cccc4[nH]cc(c34)C[C@@H]2N(C)C1 | inactive
O=C(O)P(=O)(O)O | inactive
CN(CCOc1ccc(NS(C)(=O)=O)cc1)CCc1ccc(NS(C)(=O)=O)cc1 | inactive
Cc1ccc(C)c(OCCCC(C)(C)C(=O)O)c1 | inactive
CNC1(C)C2CCC(C2)C1(C)C (centres undefined) | inactive

Structure (SMILES) | Potency
Cc1cccc(Nc2ccncc2S(=O)(=O)NC(=O)NC(C)C)c1 | inactive
CC1Cc2ccccc2N1NC(=O)c1ccc(Cl)c(S(N)(=O)=O)c1 (centres undefined) | inactive
CCCCC1=NC2(CCCC2)C(=O)N1Cc1ccc(-c2ccccc2-c2nn[nH]n2)cc1 | inactive
CCN(CC)CCNC(=O)c1cc(Cl)c(N)cc1OC | inactive
Nc1nc(F)nc2c1ncn2[C@@H]1O[C@H](CO)[C@@H](O)[C@@H]1O | inactive
O=c1n(CCCN2CCN(c3cccc(Cl)c3)CC2)nc2ccccn12 | inactive
Oc1ccc(C2CNCCc3c2cc(O)c(O)c3Cl)cc1 (centres undefined) | inactive
CCc1c2c(nc3ccc(OC(=O)N4CCC(N5CCCCC5)CC4)cc13)-c1cc3c(c(=O)n1C2)COC(=O)[C@]3(O)CC | inactive
N[C@@H]1CONC1=O | inactive
NC(=O)OCC(COC(N)=O)c1ccccc1 | inactive
Nc1nnc(-c2cccc(Cl)c2Cl)c(N)n1 | inactive
CC(=O)N[C@@H](CS)C(=O)O | inactive
O=C(O)c1cn(C2CC2)c2cc(N3CCNCC3)c(F)cc2c1=O | inactive
CCCCCOC(=O)Nc1nc(=O)n([C@@H]2O[C@H](C)[C@@H](O)[C@H]2O)cc1F | inactive
O=C1NC(c2ccccc2)(c2ccccc2)C(=O)N1COP(=O)(O)O | inactive
O=C1OCCN1/N=C/c1ccc([N+](=O)[O-])o1 | inactive
NCCC(O)(P(=O)(O)O)P(=O)(O)O | inactive
CN(C)/N=N/c1nc[nH]c1C(N)=O | inactive

Experiment: Primary qHTS for Huh7 cytotoxicity: counterscreen for inhibitors of MERS-S pseudotyped particle cell entry (AID 1479147)
Conditions: cell viability read-out; series mostly up to 57.1 µM

Structure (SMILES) | Potency
CN(C)c1cc(NC(=O)CNC(C)(C)C)c(O)c2c1C[C@@H]1C[C@H]3[C@H](N(C)C)C(=O)C(C(N)=O)=C(O)[C@@]3(O)C(=O)C1=C2O | inactive
CC(S)C(=O)NCC(=O)O (centres undefined) | inactive
CO[C@H]1C=CO[C@@]2(C)Oc3c(C)c(O)c4c(O)c(c(/C=N/N5CCN(C)CC5)c(O)c4c3C2=O)NC(=O)/C(C)=C\C=C[C@H](C)[C@H](O)[C@@H](C)[C@@H](O)[C@@H](C)[C@H](OC(C)=O)[C@@H]1C | inactive
CN(N=O)C(=O)N[C@@H]1[C@@H](O)[C@H](O)[C@@H](CO)O[C@@H]1O | inactive
O=C(O)CCNC(=O)c1ccc(N=Nc2ccc(O)c(C(=O)O)c2)cc1 | inactive
CC(C)NCC(O)COc1ccc(CCOCC2CC2)cc1 (centres undefined) | inactive
Nc1nc2c(ncn2COCCO)c(=O)[nH]1 | inactive
C[n+]1ccccc1/C=N/O | inactive
Cn1cc[nH]c1=S | inactive
NS(=O)(=O)Cc1noc2ccccc12 | inactive
CC(C)(C)NC(=O)[C@@H]1CN(Cc2cccnc2)CCN1C[C@@H](O)C[C@@H](Cc1ccccc1)C(=O)N[C@H]1c2ccccc2C[C@H]1O | inactive
O=NN(CCCl)C(=O)NCCCl | inactive
CN(C)c1nc(N(C)C)nc(N(C)C)n1 | inactive
C[C@H]1[C@H](NC(=O)/C(=N/OC(C)(C)C(=O)O)c2csc(N)n2)C(=O)N1S(=O)(=O)O (stereo in doubt) | inactive
CCN(CC)C(=O)N[C@@H]1C=C2c3cccc4[nH]cc(c34)C[C@@H]2N(C)C1 | inactive
O=C(O)P(=O)(O)O | inactive
CN(CCOc1ccc(NS(C)(=O)=O)cc1)CCc1ccc(NS(C)(=O)=O)cc1 | inactive
Cc1ccc(C)c(OCCCC(C)(C)C(=O)O)c1 | inactive
CNC1(C)C2CCC(C2)C1(C)C (centres undefined) | inactive

Structure (SMILES) | Potency
Cc1cccc(Nc2ccncc2S(=O)(=O)NC(=O)NC(C)C)c1 | inactive
CC1Cc2ccccc2N1NC(=O)c1ccc(Cl)c(S(N)(=O)=O)c1 (centres undefined) | inactive
CCCCC1=NC2(CCCC2)C(=O)N1Cc1ccc(-c2ccccc2-c2nn[nH]n2)cc1 | inactive
CCN(CC)CCNC(=O)c1cc(Cl)c(N)cc1OC | inactive
Nc1nc(F)nc2c1ncn2[C@@H]1O[C@H](CO)[C@@H](O)[C@@H]1O | inactive
O=c1n(CCCN2CCN(c3cccc(Cl)c3)CC2)nc2ccccn12 | inactive
Oc1ccc(C2CNCCc3c2cc(O)c(O)c3Cl)cc1 (centres undefined) | inactive
CCc1c2c(nc3ccc(OC(=O)N4CCC(N5CCCCC5)CC4)cc13)-c1cc3c(c(=O)n1C2)COC(=O)[C@]3(O)CC | inactive
N[C@@H]1CONC1=O | inactive
NC(=O)OCC(COC(N)=O)c1ccccc1 | inactive
Nc1nnc(-c2cccc(Cl)c2Cl)c(N)n1 | inactive
CC(=O)N[C@@H](CS)C(=O)O | inactive
O=C(O)c1cn(C2CC2)c2cc(N3CCNCC3)c(F)cc2c1=O | inactive
CCCCCOC(=O)Nc1nc(=O)n([C@@H]2O[C@H](C)[C@@H](O)[C@H]2O)cc1F | inactive
O=C1NC(c2ccccc2)(c2ccccc2)C(=O)N1COP(=O)(O)O | inactive
O=C1OCCN1/N=C/c1ccc([N+](=O)[O-])o1 | inactive
NCCC(O)(P(=O)(O)O)P(=O)(O)O | inactive
CN(C)/N=N/c1nc[nH]c1C(N)=O | inactive
